Where “and” joins values, the source holds several entries; their conditions need not be identical. Equal values may be shown once. The panel holds about 79,000 compounds, 15% with a hit somewhere; the sample as a whole holds those more often. Values without a mark were called inactive. Calls of active or inactive are those of the source. Rule as the data show it: active = growth inhibition above about 70%; inactive = the rest.
assay: NCI Yeast Anticancer Drug Screen. Data for the sgs1 mgt1 strain (AID 161);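 also: 0% = growth of cultures given vehicle only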; conditions: S. cerevisiae sgs1 mgt1 strain, at 50.0 µM (retest, dose inferred, filed as 5.0), active compounds read high
Procedure, shortened: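 Test agents were incubated with a DNA-repair-mutant yeast strain. Growth was then read and compared against vehicle-treated controls.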

| SMILES | growth inhibition |
| --- | --- |
| CCC[CH2][Pb]([Cl])([CH2]CCC)[CH2]CCC | 99% (active) |
| CNC(Cc1ccccc1)c1ccc(OC)c(OC)c1 (stereo unspecified) | 14% |
| CC1C(=O)OCC1(C)O (stereo unspecified) | 0% |
| O=C(Nc1ccccc1)c1cc([N+](=O)[O-])ccc1O | 95% (active) |
| N=P(c1ccccc1)(c1ccccc1)c1ccccc1 (tested in a mixture with another compound) | 32% |

same assay, conditions: S. cerevisiae sgs1 mgt1 strain, at 50.0 µM, active compounds read high

| SMILES | growth inhibition |
| --- | --- |
| COC(COC(N)=O)C1=C(N2CC2)C(=O)C(C)=C(N2CC2)C1=O (stereo unspecified) | 43.3% |
| Cc1nc(Cl)c(CBr)c(Cl)n1 | 32.6% |
| C[n+]1[se]nc2cc(C(=O)c3ccccc3)ccc21 (tested in a mixture with another compound) | 99% (active) |
| O=C(O)c1ccccc1.[Ag] | 93.1% (active) and 93.5% (active) |
| CC(=O)[O-].O=C([CH-]C(=O)c1ccccc1)c1ccccc1.O=C([CH-]C(=O)c1ccccc1)c1ccccc1.[Sm+3] | 92.8% (active) |
| CC(C)(Br)C(=O)C(Br)Br | 89.7% (active) |
| COC1(OC)C(Cl)=C(Cl)C(Cl)=C1Cl | 75.2% (active) |
| [C-]#[O+].[C-]#[O+].[Ir].[O-]c1ccc2ccccc2c1N=Nc1ccccc1 | 62.1% |
| O=C(Nc1ccccc1)OC(C[N+](=O)[O-])C(Cl)(Cl)Cl (stereo unspecified) | 99.1% (active) |
| O=c1c2ccccc2[se]n1-c1cccnc1 | 7.85% |
| [Pt].c1ccc(P(CCP(c2ccccc2)c2ccccc2)CCP(c2ccccc2)c2ccccc2)cc1 | 82% (active) |
| CC12CCC(C1)C(C)(C)C2OC(=O)c1ccccc1N (stereo unspecified) | 10.8% |
| CC(=O)[O][Hg][c]1cc2c(cc1O)Cc1cc([N+](=O)[O-])ccc1-2 | 86.2% (active) |
| OC1(c2ccccc2)CC2CCC(C1)N2CCCC(O)(c1ccccc1)c1ccccc1 (stereo unspecified) | 71.8% (active) |
| ClC1=C(Cl)C(Cl)(Cl)SS1 | 92.1% (active) |
| COC(=O)C(F)C(Br)C(=O)OC (stereo unspecified) | 92.5% (active) |
| c1ccc2c(NCCCCCCNc3c4ccccc4nc4ccccc34)c3ccccc3nc2c1 | 61.5% |
| c1ccc2c(NCCCCCCCCNc3c4ccccc4nc4ccccc34)c3ccccc3nc2c1 | 75.4% (active) |
| CN(Cc1ccccc1)CC(O)c1ccc(Cl)cc1 (stereo unspecified) | 58.6% |

| SMILES | growth inhibition |
| --- | --- |
| Br[C](Br)(Br)[Hg][c]1ccccc1 | 90% (active) |
| Cc1cc(N=Nc2ccccc2C)ccc1N | 93.5% (active) and 89.3% (active) |
| C/C(=N\N=C(/[Se])N1CC2CCC(CC2)C1)c1ccccn1 | 89.5% (active) |
| CCCCCCCCCC[Se]C#N | 99.3% (active) |
| CNCC(O)c1ccc(O)c(O)c1.[Pt].c1ccc([PH+](c2ccccc2)c2ccccc2)cc1.c1ccc([PH+](c2ccccc2)c2ccccc2)cc1 | 99.1% (active) |
| CCN(CC)CC.CCOc1ccc(NC(=O)N=C=[N-])cc1.[CH-]1CCCCC1.[CH-]1CCCCC1.[CH-]1CCCCC1.[Cl-].[Sn+4] | 90.2% (active) |
| Cc1cc(N(C)C)c2ccccc2[n+]1CCCCCCCCCC[n+]1c(C)cc(N(C)C)c2ccccc21 | 88.8% (active) |
| CCC[CH2][Sn]1([CH2]CCC)[O]CC(CN2CCCC2)[O]1 (stereo unspecified) | 84.2% (active) |
| N#Cc1ccc([Se]c2ccccc2)cc1 | 72.3% (active) |
| O=c1ssc(Cl)c1Cl | 89.7% (active) |
| Nc1nc(N)c(-c2ccc(Cl)c(Cl)c2)c(CP(Cl)(Cl)(Cl)Br)n1 | 63.6% |
| Cc1ccc(P(c2ccc(C)cc2)c2ccc(C)cc2)cc1 | 39.2% |
| O=C(O)c1ccccc1[Se][Se]c1ccccc1C(=O)O | 15.9% |
| CC1CC(C)CC(C)C(O)/C(C#N)=C/C=C/CC(C2CCCC2C(=O)O)OC(=O)CC(O)C(C)C1 (stereo unspecified) | 93.7% (active) |
| CCC[CH2][Pb]([Cl])([CH2]CCC)[CH2]CCC | 92.2% (active) |
| CNC(Cc1ccccc1)c1ccc(OC)c(OC)c1 (stereo unspecified) | 18.7% |
| CC1C(=O)OCC1(C)O (stereo unspecified) | -5.55% |
| O=C(Nc1ccccc1)c1cc([N+](=O)[O-])ccc1O | 62.5% |
| N=P(c1ccccc1)(c1ccccc1)c1ccccc1 (tested in a mixture with another compound) | 44.1% |

assay: NCI Yeast Anticancer Drug Screen. Data for the CLN2oe strain (AID 163);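 also: 0% = growth of vehicle-only control cultures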; conditions: S. cerevisiae CLN2oe strain, at 1.2 µM, active compounds read high
Procedure, shortened: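 Growth of a genetically modified yeast strain is measured after compound exposure and compared with cultures given vehicle alone.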

| SMILES | growth inhibition |
| --- | --- |
| C=C[C@H]1CN2CC[C@H]1C[C@@H]2[C@@H](O)c1ccnc2ccccc12 | 1% |
| O=c1c2ccccc2[se]n1-c1cccnc1 | 24% |
| CC12CCC(C1)C(C)(C)C2OC(=O)c1ccccc1N (stereo unspecified) | -1% |
| OC1(c2ccccc2)CC2CCC(C1)N2CCCC(O)(c1ccccc1)c1ccccc1 (stereo unspecified) | -4% |
| COC(=O)C(F)C(Br)C(=O)OC (stereo unspecified) | 43% |
| CCCCCCCCCC[Se]C#N | -1% |
| CNCC(O)c1ccc(O)c(O)c1.[Pt].c1ccc([PH+](c2ccccc2)c2ccccc2)cc1.c1ccc([PH+](c2ccccc2)c2ccccc2)cc1 | 0% |
| CC1CC(C)CC(C)C(O)/C(C#N)=C/C=C/CC(C2CCCC2C(=O)O)OC(=O)CC(O)C(C)C1 (stereo unspecified) | 86% (active) |

From PubChem BioAssay (NCI)
